Laboratory results reported in paper PMC5540273 (PLoS ONE, 2017).

Experiments:
Settings in all cases: concentration: 1 μM, replicates: in singlicate; n = 1
CDK3 = tested on: CDK3
CDK4-cyclinD1 = tested on: CDK4-cyclinD1
CDK4-cyclinD3 = tested on: CDK4-cyclinD3
CDK4 = tested on: CDK4
CDK5 = tested on: CDK5
CDK7 = tested on: CDK7
CDK8 = tested on: CDK8
CDK9 = tested on: CDK9
CDKL1 = tested on: CDKL1
CDKL2 = tested on: CDKL2
CDKL3 = tested on: CDKL3
CDKL5 = tested on: CDKL5
CHEK1 = tested on: CHEK1
CHEK2 = tested on: CHEK2
CIT = tested on: CIT
CLK1 = tested on: CLK1
CLK2 = tested on: CLK2
CLK3 = tested on: CLK3
CLK4 = tested on: CLK4
CSF1R-autoinhibited = tested on: CSF1R-autoinhibited
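Further: KINOMEscan kinase panel screen.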

Row | SMILES | %Inh (CDK3) [%] | %Inh (CDK4-cyclinD1) [%] | %Inh (CDK4-cyclinD3) [%] | %Inh (CDK4) [%] | %Inh (CDK5) [%] | %Inh (CDK7) [%] | %Inh (CDK8) [%] | %Inh (CDK9) [%] | %Inh (CDKL1) [%] | %Inh (CDKL2) [%] | %Inh (CDKL3) [%] | %Inh (CDKL5) [%] | %Inh (CHEK1) [%] | %Inh (CHEK2) [%] | %Inh (CIT) [%] | %Inh (CLK1) [%] | %Inh (CLK2) [%] | %Inh (CLK3) [%] | %Inh (CLK4) [%] | %Inh (CSF1R-autoinhibited) [%]
1 | C[C@@H]1CC[C@H](C(=O)NC2CCCCC2)CN1c1cc(-c2ccc3c(N)n[nH]c3c2)nc(N)n1 [GSK2291363] | 18 | 0 | 0 | 14 | 15 | 0 | 37 | 0 | 0 | 26 | 0 | 4 | 0 | 22 | 24 | 40 | 26 | 16 | 35 | 31
2 | CCS(=O)c1ccc(-c2coc3ccc(-c4nnc(C)o4)cc23)cc1 (stereo not shown) | 0 | 25 | 0 | 32 | 12 | 20 | 5 | 0 | 0 | 0 | 0 | 0 | 0 | 0 | 2 | 0 | 0 | 0 | 5 | 8
3 | Fc1cccc(CSc2nnc(-c3ccc4c(c3)CCO4)o2)c1 | 0 | 0 | 17 | 0 | 4 | 0 | 0 | 0 | 3 | 4 | 0 | 16 | 0 | 3 | 0 | 73 | 20 | 0 | 78 | 5
4 | COC(=O)c1c(-c2ccccc2)c2cc(C)ccc2c(=O)n1Cc1ccccc1 | 0 | 0 | 0 | 0 | 0 | 0 | 5 | 0 | 4 | 0 | 0 | 0 | 0 | 0 | 0 | 0 | 0 | 0 | 0 | 0
5 | CCC(=O)c1c(-c2ccccc2)c2cc(Cl)ccc2c(=O)n1Cc1cc(S(C)(=O)=O)n(CCC(C)(C)O)n1 | 2 | 0 | 20 | 0 | 10 | 38 | 0 | 17 | 10 | 0 | 17 | 40 | 13 | 19 | 2 | 0 | 1 | 9 | 2 | 6
6 | Cn1c(=O)c(F)c(Nc2ccc(I)cc2F)c2c(=O)n(OC[C@H](O)CO)cnc21 | 38 | 1 | 0 | 0 | 0 | 0 | 46 | 14 | 51 | 29 | 7 | 0 | 0 | 0 | 17 | 7 | 16 | 17 | 0 | 0
7 | COC(=O)c1c(-c2ccccc2)c2cc(Br)ccc2c(=O)n1Cc1ccc(S(C)(=O)=O)cc1 | 0 | 0 | 5 | 0 | 15 | 29 | 0 | 3 | 0 | 0 | 22 | 26 | 0 | 23 | 23 | 0 | 14 | 0 | 13 | 7
8 | COc1cc2nccc(Nc3cccc(Oc4ccccc4)c3)c2cc1OC.Cl [GW284543] | 0 | 1 | 0 | 30 | 0 | 0 | 37 | 0 | 9 | 7 | 0 | 0 | 0 | 0 | 0 | 21 | 0 | 0 | 0 | 32
9 | Nc1nc(-c2ccccc2F)c(-c2ccnc3ccccc23)s1 [GW560459] | 0 | 11 | 0 | 32 | 0 | 0 | 39 | 0 | 0 | 26 | 0 | 0 | 0 | 14 | 30 | 12 | 0 | 8 | 7 | 24
10 | Nc1ncnc2c1ncn2-c1cccc(F)c1 [SKF-97560] | 0 | 27 | 13 | 30 | 0 | 0 | 0 | 0 | 0 | 0 | 0 | 21 | 17 | 0 | 6 | 22 | 0 | 0 | 0 | 19
11 | O=C(Nc1n[nH]c2cc(-c3ccccc3F)ccc12)C1CC1 [SB-733371] | 7 | 0 | 0 | 0 | 0 | 0 | 0 | 0 | 11 | 79 | 14 | 0 | 0 | 13 | 7 | 2 | 0 | 14 | 0 | 0
